# DAX1 inh-1 – DAX1 (NR0B1) inhibitors, primary screen, cell-based, HEK293, Gal4-DAX1, luciferase luminescence; HEK293 Gal4-DAX1 luciferase reporter; inhibition, % at 6.75 µM; 340,000 tested, 0.99% active;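 active = inhibition above the mean over all tested compounds plus 3 SD, cut at about 4.2% in these data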;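 note: 0% = DAX1-transfected cells with DMSO and 100% = empty-vector control cells with DMSO; inhibition shows as a rise in luminescence from relieved DAX1 repression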
# Target sequence (P51843 207-470 limits assumed): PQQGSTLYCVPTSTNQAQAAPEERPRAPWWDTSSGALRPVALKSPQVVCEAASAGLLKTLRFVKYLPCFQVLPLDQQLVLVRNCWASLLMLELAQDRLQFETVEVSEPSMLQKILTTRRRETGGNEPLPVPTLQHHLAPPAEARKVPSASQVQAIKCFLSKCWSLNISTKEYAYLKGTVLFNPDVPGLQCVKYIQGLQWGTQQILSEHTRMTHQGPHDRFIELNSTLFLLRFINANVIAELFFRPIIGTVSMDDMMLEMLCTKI
# ssDAF-12 act – S. stercoralis DAF-12 nuclear receptor activators, primary screen, cell-based, luminescence, HEK293, GRIP1 co-expression, lit1-tk-luc; Nuclear hormone receptor DAF-12 (Strongyloides stercoralis); HEK293 ssDAF-12/GRIP1 lit1-tk-luc reporter; % of 3 µM dafachronic acid response; activation, % at 6.8 µM; 370,000 tested, 1% active;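 active = activation above the mean over all tested compounds plus 3 SD, cut at about 0.9% in these data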;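 note: 0% = DMSO-only wells and 100% = 3 µM delta7-dafachronic acid wells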
# hgDAF12 agonist – H. glycines DAF-12 receptor agonists, primary screen, cell-based, luminescence, HEK293, GAL4 fusion, UAS-luciferase | 370,000 tested, 1.8% active | HEK293 GAL4-hgDAF12 UAS-luciferase reporter, agonist luminescence; normalized to butyrate control | activation, % at 6.8 µM | Nuclear hormone receptor DAF-12 (Heterodera glycines), GAL4 fusion;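 active = activation above a cutoff set at the mean of all screened compounds plus 3 SD, cut at about 10% in these data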;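 note: 0% = DMSO wells and 100% = sodium butyrate wells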
# hcDAF12 agonist – H. contortus DAF-12 nuclear receptor activators, primary screen, cell-based, luminescence, HEK293, lit1-tk-luc reporter; HEK293 hcDAF-12 lit1-tk-luc reporter; 0% DMSO, 100% Δ7-dafachronic acid; activation, % at 6.8 µM; 370,000 tested, 1.4% active; AID 652067, 2013;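 active = activation above the mean of all tested compounds plus 3 SD, cut at about 5.5% in these data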;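 note: 100% = response to 3 µM Δ7-dafachronic acid high control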
# DAX1 inh-2 – DAX1 (NR0B1) inhibitors on StAR promoter, primary screen, cell-based, luminescence, SF-1 (NR5A1), full-length DAX-1. HEK293T StAR-luciferase reporter, SF-1/DAX-1 repression relief. inhibition, % at 6.8 µM. 370,000 tested, 1.1% active. AID 652010, 2013;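 active = inhibition above the mean over all tested compounds plus 3 SD, cut at about 3.6% in these data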;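 note: 0% = DAX-1 cells with DMSO and 100% = cells lacking DAX-1 with DMSO; higher inhibition means more luminescence from relief of DAX-1 repression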
# * = called active by the depositor; x = no result given. Compounds with a hit are over-represented: about 4.1% of the library has one in this group of screens.
SMILES,DAX1 inh-1,ssDAF-12 act,hgDAF12 agonist,hcDAF12 agonist,DAX1 inh-2
COc1ccc(-c2noc(C3CCCN(C(=O)Nc4ccc5c(c4)OCO5)C3)n2)cc1 (centres undefined),x,-1,9,0,0
Cc1ccc(OC(=O)c2cccc(S(=O)(=O)N(C)C)c2)c(-n2nc3ccccc3n2)c1,2,-1,10,5,3
CCOC(=O)[C@]12CCCCC/C=C\1N(CCc1ccc(Cl)cc1)C(=O)[C@H]2CC(=O)NCc1ccc(C)o1,x,-1,-1,-3,0
C[C@@H]1CN([C@@H](C)CO)C(=O)CCCn2nncc2CO[C@H]1CN(C)CC1CC1,x,0,0,0,0
CCOC(=O)c1cc2c(s1)-c1ccccc1CC2,2,1,5,6.4*,2
C=CCSC1=N/C(=C/c2ccsc2)C(=O)N1c1ccccc1,5.0*,-2,0,-1,0
O=C(Nc1cc(-c2ccccc2)[nH]n1)c1ccccc1F,x,-1,12*,2,2
Nc1cc(=O)[nH]c(SCC(=O)Nc2ccc(S(=O)(=O)N3CCCC3)cc2)n1,4.3*,-2,9,0,-1
O=C(NCc1ccccc1)[C@@H]1CCCN1C(=O)[C@H]1CCCN1C(=O)c1ccccc1C(F)(F)F,x,-1,-2,1,0
COc1cc2c(c(OC)c1OC)C1(CCCCC1)CC2NS(=O)(=O)C(C)C (centres undefined),x,-1,1,-2,0
Cc1cccc(C)c1NC(=O)COC(=O)C1C2CC3OC(=O)C1C3C2 (centres undefined),5.2*,-1,-1,0,0
Cc1ccc(Cc2c(-c3ccccc3)nc3cc(C)ccn23)cc1,2,1.3*,11*,4,3
COc1ccc(CCNC(=O)COC(=O)Cc2ccccc2[N+](=O)[O-])cc1,1,0,-6,3,-3
COC(=O)c1nnn(-c2nonc2N)c1CN1CCCC1,4.4*,-1,2,-1,0
CCC(=O)Nc1cccc(-c2nnc(-c3cccc(NC(=O)CC)c3)o2)c1,-1,-2,-3,0,-1
FC(F)(F)c1ccccc1Cc1c(-c2cccc(Br)c2)nc2c3ccccc3ccn12,x,1.4*,9,5.8*,1
COCCN(C(=O)COC(=O)c1ccc2c(c1)OCO2)c1c(N)n(Cc2ccccc2)c(=O)[nH]c1=O,4.4*,-2,0,-1,-1
CN1C2=N[C@@H](c3ccc4c(c3)OCO4)CC(=O)N2/C(=C\c2ccccc2)[C@H]1c1ccccc1,x,-1,5,-4,x
C#CCOc1ccccc1C(=O)NNc1ccc([N+](=O)[O-])cc1[N+](=O)[O-],x,-1,1,1,0
CC(C)CN1CCN(Cc2cc3ccccc3[nH]2)CC1CCO (centres undefined),2,0,0,4,0
Cc1nc2ccc(NC(=O)c3ccc4ccccc4n3)cc2s1,1,-1,3,3,1
Cc1ccccc1C(=O)NC1CCCCN(Cc2cccc(C(F)(F)F)c2)C1=O (centres undefined),x,-1,3,-2,0
OC(C#CCCN1CCCCC1)(c1ccccc1)C1CCCCC1 (centres undefined),5.0*,-1,-2,1,0
O=C(NCC1CC1(Cl)Cl)Nc1ccc(Cl)c(Cl)c1 (centres undefined),1,0,11*,-1,0
COC(=O)C1=C(C)N(C)C(=NCc2cccc(C(F)(F)F)c2)NC1c1ccccc1C(F)(F)F (centres undefined),x,-1,0,-1,1
SMILES,DAX1 inh-1,ssDAF-12 act,hgDAF12 agonist,hcDAF12 agonist,DAX1 inh-2
CCCC1CCC2(CC1)CCC2OC(=S)Nc1ccc(N(C)C)cc1 (centres undefined),x,0,-1,-1,x
CN(C)CCCN=Cc1c(-c2ccccc2)[nH]n(-c2nc3ccccc3s2)c1=O,0,-2,1,-4,0
Cc1ccc2c(c1)C(N1CCCC1=O)CC(c1ccco1)N2 (centres undefined),1,0,11*,5.7*,3
CN1CCCC1CCSc1ncccc1-c1nc2ccccc2[nH]1 (centres undefined),x,-1,4,-1,1
Cc1noc(/C=C/Nc2ccc(F)cc2F)c1[N+](=O)[O-],4,1,12*,2,3
COc1ccccc1NC(=S)NNC(=O)c1nn(C)c(C)c1Br,2,0,12*,3,1
CCN(CC)C(=O)c1ccc(/C=C/c2c[nH]c3ccccc23)[n+](C)c1,0,1.6*,2,2,1
COc1ccc(/C=C/CN2CCN(Cc3cccc(OC)c3)C(CCO)C2)cc1 (centres undefined),4.2*,-2,1,1,-1
c1csc(-c2noc(COc3ccc4c(c3)CCCC4)n2)c1,4,0,12*,3,4.0*
Cn1cnc(NCc2ccccc2)c1[N+](=O)[O-],x,3.4*,0,1,-1
O=C(O)CCCCCNC(=O)C(=O)C1C(=O)Nc2ccccc21 (centres undefined),0,1,0,4,0
O=C(c1ccccc1)c1coc2ccc(O)c(Cl)c12,3,0,5,2,1
C[C@@H]1CN([C@H](C)CO)C(=O)c2ccccc2-c2ccccc2CO[C@@H]1CN(C)C(=O)Nc1ccccc1,x,-1,0,-1,0
Cc1nc2ccc(OC(=O)c3ccccc3)cc2s1,1,-1,3,-1,0
CCc1c(C(=O)NNC(=S)Nc2ccc(S(=O)(=O)Nc3ncccn3)cc2)csc1C,0,-1,0,-1,4.0*
CC(Cl)C(=O)N1CCC(C(=O)NC2CCCc3ccccc32)CC1 (centres undefined),x,-1,-3,1,0
CC(C)c1nnc(NC(=O)c2cccs2)s1,0,0,12*,5,2
CC(C)Cn1c(=O)cc(N2CCN(c3cccc(C(F)(F)F)c3)CC2)[nH]c1=O,x,0,4,0,x
COC(=O)[C@]12C[C@H](CC(=O)NCC3CCCCC3)C(=O)N(CCC3=CCCCC3)C1=C[C@H](C(C)C)O[C@@H]2C1CC1,x,-1,2,3,1
O=C(NC1CCCc2c1cnn2-c1ccc(F)cc1F)c1cccs1 (centres undefined),x,-2,-5,-3,x
CC1(c2nnnn2C2CCCCC2)CCCC(=O)N1CCc1ccc(O)cc1 (centres undefined),x,-1,-3,-1,1
CCc1ccc(-c2nc(CS(=O)CC(=O)O)c(C)o2)cc1 (centres undefined),-2,0,12*,2,1
COC(=O)C1=C(C)N(Cc2ccc(C(F)(F)F)cc2)C(=NCc2ccc3c(c2)OCO3)NC1c1ccccc1 (centres undefined),x,0,1,0,1
Cc1ccccc1CC(=O)N1CCC(n2nnc3ncccc32)CC1,x,-1,-2,-2,1

# Screens deposited in PubChem by The Scripps Research Institute Molecular Screening Center.
